Source: PubChem BioAssay AID1634 (National Center for Advancing Translational Sciences (NCATS), 2009)
Among all 260,000 compounds or so, about 150 (0.058%) were called active. Calls come from the whole dose curve; as a rule, active = well fitted inhibition curve with a large enough effect; inconclusive = small, poorly fitted or top-dose-only effect; inactive = no such curve, though single readings can be large or run the other way. The list comes from a sample in which actives are over-represented; it also holds similar structures and randomly drawn compounds. Where a call stands in place of a potency, no number is given.
Note: nearly all actives have a fitted effect of over 60% in size.
Potency is the fitted concentration of half-maximal effect.

These compounds were tested against Pyruvate kinase PKM (Homo sapiens) (UniProt P14618) (assay: qHTS Assay for Inhibitors of Human Muscle isoform 2 Pyruvate Kinase). Conditions: purified PKM2, ATP generation, Kinase-Glo luminescence; series mostly up to 57.5 µM.
Pyruvate kinase PKM (Homo sapiens), sequence (P14618 whole entry, looked up, canonical isoform): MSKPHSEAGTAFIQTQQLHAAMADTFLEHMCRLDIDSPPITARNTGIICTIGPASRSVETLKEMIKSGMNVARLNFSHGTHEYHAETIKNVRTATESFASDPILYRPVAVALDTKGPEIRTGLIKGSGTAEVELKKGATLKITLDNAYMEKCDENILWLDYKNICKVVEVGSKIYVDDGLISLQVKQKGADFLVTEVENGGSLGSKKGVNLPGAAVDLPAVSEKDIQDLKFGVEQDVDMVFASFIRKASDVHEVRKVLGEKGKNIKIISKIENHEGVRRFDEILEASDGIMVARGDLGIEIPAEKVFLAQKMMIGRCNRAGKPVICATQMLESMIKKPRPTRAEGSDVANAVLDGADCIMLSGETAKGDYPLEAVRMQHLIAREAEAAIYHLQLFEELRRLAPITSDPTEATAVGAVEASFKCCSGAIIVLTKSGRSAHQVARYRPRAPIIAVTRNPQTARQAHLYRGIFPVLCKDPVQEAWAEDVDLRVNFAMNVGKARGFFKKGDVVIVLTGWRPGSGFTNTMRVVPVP
Protocol: NIH Chemical Genomics Center [NCGC] Matthew G. Vander Heiden, M.D., Ph.D. [Harvard Medical School, 77 Avenue Louis Pasteur, Boston, MA 02115] […] ATP generation was detected in a coupled reaction by luciferase-mediated luminescence, an ATP-dependent process. […] The enzyme was assayed at an intermediate level of activity to screen for both inhibitors and activators.
NCGC Assay Protocol Summary: Three uL of substrate mix (at r.t.) in assay buffer (50 mM Imidazole pH7.2, 50 mM KCl, 7 mM MgCl2, 0.01% Tween 20, 0.05% BSA) was dispensed into white solid bottom 1,536 well microtiter plates so that the final concentrations of substrates in the assay were 0.1 mM ADP and 0.5 mM PEP. 23 nL of compound were delivered by a pin tool and 1 uL of enzyme mix in assay buffer (4 degree Celsius) was added. Plates were incubated at room temperature for 1 hour. Two uL of detection mix (Kinase-Glo, Promega; at 4 degree Celsius protected from light) was added and luminescence read by a ViewLux (Perkin Elmer) at 5 second exposure/plate. Data were normalized to the uninhibited and AC100 inhibition (no enzyme). To monitor activation, the first column contained a titration of the activator, NCGC00031955-01 (16-point 1:2 dilutions in duplicate starting at 57 uM) and the first 16 rows of column 4 contained 57 uM of NCGC00031955-01.
`Cc1cc(C)c2nc(-c3ccco3)cc(C(=O)O)c2c1` was tested, and the Potency was “inactive”. In the case of `Cc1ccc(NS(=O)(=O)c2cc3c(cc2C)NC(=O)CO3)cc1`, the Potency is reported as “inactive”. `Cc1cnc(C(=O)N2CCCC(C(=O)c3ccc(C(F)(F)F)cc3)C2)cn1` (stereo unspecified) was tested, and the Potency was “inactive”. For `CC1=C/C(=N\OS(=O)(=O)c2ccccc2)C=CC1=O`, the Potency was “inactive”. `Cn1c(-c2ccc(F)cc2)cnc1SCC(=O)NCc1ccco1` was tested, and the Potency was “inactive”. In the case of `Cc1cc(C(=O)N/N=C/c2ccccc2[N+](=O)[O-])c(C)o1`, the Potency is reported as “inactive”. For `Cc1ccc(-c2nc(SCC(=O)Nc3ccccc3OC(F)F)c3c(C)c(C(=O)O)sc3n2)cc1`, the Potency was “inactive”. With `N#Cc1ccc(OCc2nnc(-c3ccc([N+](=O)[O-])cc3)o2)cc1` the Potency was “inactive”. For `O=c1cc(Cn2nnc(-c3ccc(Cl)cc3)n2)nc2sccn12`, the Potency was “inactive”. For `O=C(N/N=C/c1ccc(O)c(O)c1)C1c2ccccc2Oc2ccccc21`, the Potency was “inactive”. In the case of `O=S(=O)(c1ccc2ccccc2c1)N1CCN(S(=O)(=O)N2CCOCC2)CC1`, the Potency is reported as “inactive”. For `COc1ccccc1C(=O)NCc1nnc(SC(C)C(=O)Nc2nccs2)n1C` (stereo unspecified), the Potency was “inactive”. For `Cc1ccc2nc(C)cc(N/N=C/c3ccc(F)cc3)c2c1`, the Potency was “inactive”. In the case of `CC1=C(C)CC2C(=O)N(c3cccc4ccccc34)C(=O)C2C1` (stereo unspecified), the Potency is reported as “inactive”. For `Cc1cccc(C)c1NC1=NC(=S)N(c2ccc(N(C)C)cc2)C1(C)C`, the Potency was “inactive”. With `NC(=S)c1ccc(C(N)=S)o1` the Potency was “inactive”. With `C(=N\N1CCN(c2ccccn2)CC1)/C1=C(N2CCOCC2)C(=C/c2ccccc2)/CC1` the Potency was “inactive”. For `Cc1ccc(-c2nn(-c3ccccc3)cc2CN(Cc2ccccc2)C(=O)CCC(=O)O)o1`, the Potency was “inactive”. `Cc1ccccc1-n1nc(C)c2c1N=C1C(Cl)=CC(Cl)=CN1C2c1ccc(C(=O)O)cc1` (stereo unspecified) was tested, and the Potency was “inactive”. For `C=CCN(C(=O)Nc1ccc2oc(C)nc2c1)c1ccccc1`, the Potency was “inactive”. `CCOC(=O)c1cnc(SCC(=O)Nc2cccc(OC)c2)nc1N` was tested, and the Potency was “inactive”. `CCn1cc(C(=O)NCc2ccc3c(c2)OCO3)c2cc(OC)c(OC)cc2c1=O` was tested, and the Potency was “inactive”. `CN(C(=O)CSc1nnc(N)s1)c1c(N)n(Cc2ccccc2)c(=O)[nH]c1=O` was tested, and the Potency was “inactive”. In the case of `CCOc1ccc(S(=O)(=O)Nc2nccs2)cc1`, the Potency is reported as “inactive”. For `CCNc1nc(NC(C)C)nc(OCCOC(=O)c2ccccc2)n1`, the Potency was “inactive”. In the case of `C/C=C\C=C\C(=O)N1CC2(CC(c3cccc(NC(=O)/C(C)=C\C)c3)=NO2)C[C@H]1C(N)=O` (stereo partly specified), the Potency is reported as “inactive”. `C=CC(=O)c1ccc2ccccc2c1` was tested, and the Potency was “inactive”. In the case of `Cc1noc(C)c1S(=O)(=O)Nc1ccc(C(=O)N2CCN(c3ccc(F)cc3)CC2)cc1`, the Potency is reported as “inactive”. With `O=C(c1ccc[nH]c1=S)N1CCN(S(=O)(=O)c2ccc(Br)cc2Cl)CC1` the Potency was “inactive”. `COC(=O)c1cc2c(N)c(C(=O)c3ccc(Cl)cc3)sc2nc1C(OC)OC` was tested, and the Potency was “inactive”. For `O=S(=O)(c1ccc(Br)cc1)c1nc(-c2ccccc2)oc1NCc1cccnc1`, the Potency was “inactive”. In the case of `O=C(Cn1nc(CNc2ccc(Cl)cc2)[n+]2c1CCCCC2)c1ccc(Cl)cc1`, the Potency is reported as “inactive”. `CCOC(=O)c1c(C)oc2cc(Br)c(OCC(N)=O)cc12` was tested, and the Potency was “inactive”. For `Cc1cc(C)n(CCC(=O)N2CCN(S(=O)(=O)c3ccc(C)c(C)c3)CC2)n1`, the Potency was “inactive”. `O=C(NCc1cccs1)C1CCN(S(=O)(=O)c2ccc(Cl)cc2)CC1` was tested, and the Potency was “inactive”. In the case of `CCN(/N=C/c1ccccc1)c1cc(=O)n(C)c(=O)[nH]1`, the Potency is reported as “inactive”. In the case of `O=C(CSc1nnc(-c2ccc([N+](=O)[O-])cc2)o1)Nc1ccccn1`, the Potency is reported as “inactive”. `COc1ccc(CS(=O)/C(Cl)=C(/Cl)C(=O)Nc2ccc(OC)nc2)cc1` (stereo unspecified) was tested, and the Potency was “inactive”. In the case of `O=S(=O)(c1ccc(F)cc1)N1CCN(C(=S)NCc2ccco2)CC1`, the Potency is reported as “inactive”. For `COc1ccc(C(=O)/C=C/Nc2ccccn2)cc1`, the Potency was 15.8 µM (active). In the case of `Cc1ccc(CCC(=O)Nc2ncc(Cc3cc(Cl)ccc3Cl)s2)o1`, the Potency is reported as “inactive”. In the case of `O=C(NCCN1C(=O)S/C(=C\c2cccnc2)C1=O)c1ccc(S(=O)(=O)N2CCCC2)cc1`, the Potency is reported as “inactive”. In the case of `Cc1ccc2c(Cl)c(C(=O)NCCCn3ccnc3)sc2c1`, the Potency is reported as “inactive”. For `CCc1nnc(NS(=O)(=O)c2ccc(NS(=O)(=O)c3ccccc3)cc2)s1`, the Potency was “inactive”. `COc1c(O)ccc2c1CN1CCc3cc4c(cc3C1C2)OCO4` (stereo unspecified) was tested, and the Potency was “inactive”. For `O=c1c2ccccc2nnn1CSc1nnnn1-c1ccccc1`, the Potency was “inactive”. For `Cc1noc(C)c1C(=O)OCC(=O)N1CCN(S(=O)(=O)c2ccc3ccccc3c2)CC1`, the Potency was “inactive”. In the case of `Cn1c(SCC(=O)Nc2cccc(O)c2)nnc1-c1ccc(S(=O)(=O)N2CCOCC2)cc1`, the Potency is reported as “inactive”. With `Cc1ccc(NS(=O)(=O)c2ccc3c(c2)oc(=O)n3C)c(C)c1` the Potency was “inactive”. For `CC(=O)c1cc(C#N)c(SCC(=O)Nc2nccs2)nc1C`, the Potency was “inactive”. `COc1ccc(SC[C@H](Cc2ccccc2)N2CCN(CCc3ccccc3)CCC2=O)cc1` was tested, and the Potency was “inactive”. For `CC(C)(C)C(=O)OCc1nc(-c2ccc(O)c(O)c2)cs1`, the Potency was “inactive”. With `CC(C)NC(=O)CCCn1c(=S)[nH]c2cc3c(cc2c1=O)OCO3` the Potency was “inactive”. For `Cc1ccc(S(=O)(=O)N2CCN(Cc3cccc(C)c3O)CC2)cc1`, the Potency was “inactive”. For `O=C(CSc1nnc(-c2cccs2)n1Cc1ccccc1)N1CCc2ccccc2C1`, the Potency was “inactive”. For `O=c1[nH]c2ccccc2n2c(-c3ccccc3)nnc12`, the Potency was 25.1 µM (active). `Brc1c(CSc2nncc3ccccc23)nc2ccccn12` was tested, and the Potency was “inactive”. For `Oc1ccccc1CNc1ncc(Br)cc1Br`, the Potency was “inactive”. In the case of `Cn1ncc(N2CCN(S(=O)(=O)c3ccc(Br)cc3)CC2)c(Cl)c1=O`, the Potency is reported as “inactive”. With `O=C(Cc1cccs1)Nc1nnc(C2CC2)s1` the Potency was “inactive”. `N#Cc1c2c(c(N3CCN(CCO)CC3)n3c1nc1ccccc13)CCCC2` was tested, and the Potency was “inactive”. For `O=C(CCSCCc1ccccn1)Nc1nccs1`, the Potency was “inactive”. `Cc1ccccc1-c1nnn(CC(=O)c2ccc(S(=O)(=O)N3CCCC3)cc2)n1` was tested, and the Potency was “inactive”. In the case of `COc1cccc(C(=O)NNS(=O)(=O)c2ccc(F)cc2)c1`, the Potency is reported as “inactive”. With `Cc1ccc(N(C(=O)c2ccc(CN3CCOCC3)o2)C(C(=O)NCCC(C)C)c2cccs2)c(C)c1` (stereo unspecified) the Potency was “inactive”. In the case of `O=C(c1c(F)cccc1Cl)N1CCN(S(=O)(=O)c2ccc3c(c2)OCCCO3)CC1`, the Potency is reported as “inactive”. With `COCc1cc(=O)[nH]c(SC)n1` the Potency was “inactive”. For `Cc1cc(NC(=O)CSc2nnc(-c3ccc(Cl)s3)o2)no1`, the Potency was “inactive”. With `O=[N+]([O-])c1ccccc1Nc1ccc(O)cc1` the Potency was “inactive”. For `Nc1ccccc1Sc1cc(Cl)nnc1Cl`, the Potency was “inactive”. For `COc1cccc(/C=N\NC(=O)C2=NNC(=O)C2C)c1O` (stereo unspecified), the Potency was 17.8 µM (active). In the case of `COC(=O)c1[nH]c2ccccc2c1NS(=O)(=O)c1ccc(OC)cc1OC`, the Potency is reported as “inactive”. With `COc1ccc(C(=O)CCc2ccccc2O)c(OC)c1` the Potency was “inactive”. `O=S(=O)(c1ccc(Br)cc1)n1ccc2ccccc21` was tested, and the Potency was “inactive”. `CC(=O)Nc1cccc(OCC(=O)/C=C2\N(C)c3ccccc3C2(C)C)c1` was tested, and the Potency was “inactive”. With `Cc1ccc(-c2cc(C(=O)N/N=C/C=C/c3ccco3)c3ccccc3n2)cc1C` the Potency was “inactive”. `O=C(c1ccc(-c2ccccc2)cc1)C1CCCN(C(=O)c2cncs2)C1` (stereo unspecified) was tested, and the Potency was “inactive”. In the case of `CSc1ccc(/C=N\NC(=O)COc2ccc(Cl)cc2Br)cc1`, the Potency is reported as “inactive”. For `Cc1nc2nc(COc3ccccc3)[nH]n2c(=O)c1Cc1ccccc1`, the Potency was “inactive”. `CN(C(=O)COC(=O)c1cc(-c2ccco2)nc2ccccc12)C1CCS(=O)(=O)C1` (stereo unspecified) was tested, and the Potency was “inactive”. For `Cc1ccc(C)c(S(=O)(=O)Nc2cccc(-n3cnnn3)c2)c1`, the Potency was “inactive”. In the case of `O=C(Nc1ccc(Br)c2cccnc12)c1ccc(Cn2cc([N+](=O)[O-])cn2)o1`, the Potency is reported as “inactive”. With `COc1ccc(S(=O)(=O)Nc2ccc(F)cc2)c(C)c1C` the Potency was “inactive”. With `CN(C)c1ccc(C=C2C(=O)OC3(CCCC3)OC2=O)cc1` the Potency was “inactive”. With `CC(C)(C)c1ccc(C(=O)NCCn2c(N)c(C#N)c3nc4ccccc4nc32)cc1` the Potency was “inactive”. With `O=C(COc1ccccc1[N+](=O)[O-])N/N=C/c1ccc[nH]1` the Potency was “inactive”. With `CNC(=O)COc1ccc(S(=O)(=O)Nc2ccccc2)cc1` the Potency was “inactive”. `COc1ccc(COCCN2CCN(S(=O)(=O)c3ccccc3)CCC2=O)cc1` was tested, and the Potency was “inactive”. `COc1ccc(-c2csc(Cc3nc(O)cs3)n2)cc1` was tested, and the Potency was “inactive”. In the case of `S=c1nc(C23CC4CC(CC(C4)C2)C3)nc2sccn12`, the Potency is reported as “inactive”. For `Nc1nc(SCC(=O)N2CCN(S(=O)(=O)c3ccc(Cl)cc3)CC2)n[nH]1`, the Potency was “inactive”. For `N/C(=N\S(=O)(=O)c1cc(C(F)(F)F)cc(C(F)(F)F)c1)c1cccs1`, the Potency was “inactive”. For `Cc1ccccc1CN1C[C@@H]2C[C@@H](c3cn(C)nc3-c3ccccc3)N3CCC[C@@]23C1=O`, the Potency was “inactive”. With `CN1CCCN(S(=O)(=O)c2ccc3c(c2)OCCO3)CC1` the Potency was “inactive”. With `COc1ccccc1C(=O)N/C(=C/c1ccco1)C(=O)Nc1ccc(C(=O)O)cc1` the Potency was “inactive”. With `C=CCn1c(SCc2csc(C)n2)nc2scc(-c3ccc(C)o3)c2c1=O` the Potency was “inactive”. With `Cc1nnc(SCC2=C(C(=O)O)N3C(=O)C(NC(=O)Cn4nc(C)c(Cl)c4C)C3SC2)s1` (stereo unspecified) the Potency was “inactive”. In the case of `CCc1nnc(NC(=O)CSc2nc3c(c(=O)n2-c2ccccc2OC)SCC3)s1`, the Potency is reported as “inactive”. For `Cc1cc(-c2ccc(/C=N/n3cnnc3)o2)c([N+](=O)[O-])cc1C`, the Potency was “inactive”. For `O=C(Cn1c(COc2ccccc2)nc2ccccc21)Nc1cc(Cl)c(Cl)cc1Cl`, the Potency was “inactive”. `Nc1cccc(S(=O)(=O)Nc2ccc(SC(F)F)cc2)c1` was tested, and the Potency was “inactive”. For `Cn1c(=O)c2c(nc(SCCNS(=O)(=O)c3ccccc3)n2C)n(C)c1=O`, the Potency was “inactive”. `Cc1ccc(NN=Nc2nc3c([nH]2)c(=O)n(C)c(=O)n3C)cc1` was tested, and the Potency was “inactive”. For `N#CCC(=O)N/N=C/c1cn(Cc2ccc3ccccc3c2)c2ccccc12`, the Potency was “inactive”. For `CCC1CCCCN1CCCNC(=O)Cn1nc(-c2ccccc2)ccc1=O` (stereo unspecified), the Potency was “inactive”. In the case of `CCS(=O)(=O)Nc1ccc(C2=NN(C(C)=O)C(c3cccs3)C2)cc1` (stereo unspecified), the Potency is reported as “inactive”.
